According to PubChem BioAssay AID492997 (Johns Hopkins Ion Channel Center, 2010):
Hit rate of the full screen: of about 4,900 compounds, about 2,000 (41%) were called active.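 The calls were made as follows: active = thallium signal drop beyond 5 SD of the untreated control mean, on both duplicate plates; inactive = the rest.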 The set was probably picked from earlier hits. Not all results are given here.

experiment: thallium flux in non-induced HEK293 cells, confirmation, counter-screen for KCNK9 inhibitor project, cell-based, second counter screen, non-induced KCNK9-HEK293 (AID 492997); details: non-induced KCNK9-HEK293, FluxOR thallium flux, at 10 µM; active compounds read high;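 as to inhibition: plate controls were buffer only IC0 wells for no effect and SID17386958 at its maximal inhibitory level for full effect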

Compound | inhibition
CCCCCCN=C(CC)c1c(O)n(CCCC)c(=O)[nH]c1=O | 32% (active)
CC(C)(C)c1ccc(CN2C(=O)CN=C(c3ccccc3)c3ccccc32)cc1 | 50% (active)
CC(C)(C)c1ccc(OC(=O)N2CCCCC2)cc1 | inactive
CCOC(=O)C1SC2(C(F)(F)C(F)F)CC1(O)c1c(c(OC)c3occc3c1OC)O2 (stereo unspecified) | inactive
CCCCCCCCCCCCn1ccc(=N)cc1 | 29.5% (active)
CC(C)n1c(=O)c(C=Nc2ccc(Br)cc2)c(O)n(Cc2ccco2)c1=O | inactive
